Source: PubChem BioAssay (Broad Institute)
Pf Dd2 growth – P. falciparum Dd2 growth inhibition. 94,000 tested, 2.3% active. activity change, % at 10 µM. SYBR Green, 72 h; hits give low values. AID 1159554; in the data active = activity change below about -80%; inconclusive = no clear call, values can overlap the other calls
T cruzi growth-1 – T. cruzi proliferation inhibition | T. cruzi beta-gal in NIH3T3, GalScreen luminescence, 90 h | inhibition, % at 8.34 µM | 77,000 tested, 5.9% active | AID 624255;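 active = mean inhibition above about 93%, with at least 55% of replicates each passing it, limit read from the data, passing the limit was not always enough; inconclusive = only one of those two conditions holds; inactive = neither condition holds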
C diff HTS – blocks growth of Clostridium difficile | Clostridium difficile clinical isolate growth, OD600, 24 h; hits give low values | growth activity, negative = inhibition, % at 16 µg/mL (by protocol) | 86,000 tested, 0.25% active;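 active = mean growth activity at or below -80% and every replicate also at or below -80%; inconclusive = mean at or below -80% but some replicate above -80%; inactive = mean growth activity above -80%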;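 note: 0% = DMSO wells and -100% = levofloxacin 16 µg/mL wells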
T cruzi growth-2 – Trypanosoma cruzi proliferation inhibition. shares compounds with T cruzi growth-1. inhibition, % at 8.35 µM. T. cruzi beta-gal in NIH3T3, GalScreen luminescence, 90 h. 5,600 tested, 72% active. AID 651739;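 active = mean replicate inhibition above about 95% and at least 55% of replicates individually reaching it, limit read from the data; inconclusive = only one of the two criteria is met; inactive = neither criterion is met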
T cruzi growth-3 – inhibitors of T. cruzi proliferation; shares compounds with T cruzi growth-1; T. cruzi beta-gal in NIH3T3, GalScreen luminescence, 90 h; inhibition, % at 2.09 µM; 5,600 tested, 21% active;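 active = mean inhibition above about 95%, with at least 55% of replicates also reaching it, limit read from the data; inconclusive = meets just one of the two conditions; inactive = meets neither condition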;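 note: plate controls were neutral control median for no effect and positive control median for full effect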
NIH3T3 tox – kills mouse NIH/3T3 fibroblasts | NIH/3T3 viability, CellTiter-Glo ATP luminescence, 90 h | shares compounds with T cruzi growth-1 | cytotoxicity (signal decrease), % at 8.35 µM | 5,600 tested, 14% active | AID 651742;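 active = mean signal decrease across replicates above about 35% based on untreated-well scatter, with enough replicates individually passing, limit read from the data; inconclusive = no rule stated though some were filed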;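 note: 0% = median of neutral control wells and 100% = median of positive control wells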
NIH3T3 tox 2 – NIH/3T3 (mouse) viability loss; 5,600 tested, 56% active; shares compounds with T cruzi growth-1; inhibition, % at 24.9 µM; AID 651744; NIH/3T3 viability, CellTiter-Glo ATP luminescence, 90 h;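 active = mean loss of cell viability signal at or above a set limit, and enough replicates individually reaching it; inconclusive = meets only the mean limit or only the replicate share; inactive = meets neither condition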;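 note: 0% = median of neutral control wells and 100% = median of positive control wells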
* hit, by the source's call; ? = inconclusive; / = no result shown. This is a sample that favours compounds with a hit; in the whole collection about 6.8% have one here.

SMILES	Pf Dd2 growth	T cruzi growth-1	C diff HTS	T cruzi growth-2	T cruzi growth-3	NIH3T3 tox	NIH3T3 tox 2
COc1cccc(-c2ccc([C@@H]3[C@H](CO)N4CCCCN(C(=O)NC(C)C)C[C@@H]34)cc2)c1	1	102*	-5	105*	51	-3	48*
Cc1ccc(S(=O)(=O)N[C@H]2CC[C@@H](CCNC(=O)C3CCC3)O[C@H]2CO)cc1	-7	/	-2	/	/	/	/
C[C@H]1CCCCO[C@@H](CN(C)C(=O)Nc2ccc(C(F)(F)F)cc2)[C@@H](C)CN([C@@H](C)CO)C(=O)c2cc(NC(=O)Nc3ccc4c(c3)OCO4)ccc2O1	-8	121*	3	105*	109*	-5	4
C[C@H]1CN([C@@H](C)CO)S(=O)(=O)c2ccc(C#CCN(C)C)cc2O[C@H]1CN(C)Cc1cccnc1	-5	86	-1	/	/	/	/
O=C(C[C@H]1CC[C@H]2[C@@H](COC[C@@H](O)CN2C(=O)c2ccncc2)O1)NC1CCC1	0	14	9	/	/	/	/
C[C@@H]1CN([C@@H](C)CO)C(=O)CCCn2cc(nn2)CO[C@H]1CN(C)Cc1ccccc1	13	121*	6	-101	-67	-24	-13
C[C@H](CO)N1C[C@H](C)[C@H](CN(C)C(=O)NC2CCCC2)Oc2cc(C#Cc3ccc(F)cc3)ccc2S1(=O)=O	-47	104*	-9	95*	116*	-5	61*
C[C@@H]1CCCCO[C@@H](CN(C)C(=O)Nc2ccc(F)cc2)[C@H](C)CN([C@@H](C)CO)C(=O)c2cc(NC(=O)Nc3ccc4c(c3)OCO4)ccc2O1	34	-1	1	/	/	/	/
COc1cccc(C(=O)Nc2ccc3c(c2)C(=O)N(C)[C@H]2CC[C@@H](CC(=O)NCc4ccc(F)cc4)O[C@@H]2CO3)c1	-26	41	4	/	/	/	/
CCC(=O)Nc1ccc2c(c1)OC[C@H](C)N(C(=O)c1ccc(F)cc1)C[C@@H](C)[C@@H](OC)CN(C)C2=O	4	104*	/	-12	1	-5	-2
Cc1noc(C)c1NC(=O)Nc1ccc2c(c1)C(=O)N([C@@H](C)CO)C[C@@H](C)[C@@H](CN(C)CC1CCCCC1)OCCCC[C@@H](C)O2	2	-1	-3	/	/	/	/
C[C@H](CO)N1C[C@H](C)[C@@H](CN(C)C(=O)Nc2ccc(F)cc2)Oc2ccc(NC(=O)c3ccncc3)cc2C1=O	29	14	2	/	/	/	/
COc1ccc(C#Cc2ccc([C@@H]3[C@@H](CO)N4CCCCN(C(=O)c5ccncc5)C[C@H]34)cc2)cc1	-22	112*	-5	107*	38	45*	103*
C[C@H]1CN([C@@H](C)CO)C(=O)c2cccc(NC(=O)c3nc4ccccc4s3)c2O[C@@H]1CN(C)S(=O)(=O)c1ccc(F)cc1	-56	74	-6	/	/	/	/
COc1ccc(NC(=O)N(C)C[C@@H]2OCCCC[C@@H](C)Oc3ccc(NC(=O)C4CCCCC4)cc3C(=O)N([C@H](C)CO)C[C@@H]2C)cc1	-60	52	2	/	/	/	/
Cc1noc(C)c1S(=O)(=O)Nc1ccc2c(c1)C(=O)N([C@H](C)CO)C[C@@H](C)[C@@H](CN(C)S(=O)(=O)c1cccs1)OCCCC[C@@H](C)O2	-78	80	/	/	/	/	/
O=C(C[C@@H]1C[C@H]2c3cc(NC(=O)c4ccc5c(c4)OCO5)ccc3O[C@H]2[C@H](CO)O1)NCc1ccc(Oc2ccccc2)cc1	-29	113*	-12	103*	20	69*	51*
C[C@@H]1CN([C@H](C)CO)C(=O)c2cc(NC(=O)Nc3ccccc3)ccc2O[C@@H](C)CCCCO[C@H]1CN(C)C(=O)Nc1ccc(C(F)(F)F)cc1	-73	/	0	/	/	/	/
O=C(O)C[C@@H]1C=C[C@@H](NC(=O)Nc2ccccc2)[C@H](CO)O1	10	31	2	/	/	/	/
C[C@H]1CN([C@@H](C)CO)C(=O)c2cc(NS(=O)(=O)c3ccccc3)ccc2O[C@@H]1CN(C)S(=O)(=O)c1ccc(Cl)cc1	-28	7	/	/	/	/	/
CC(C)NC(=O)N1CCCCN2[C@H](C1)[C@@H](c1ccc(Br)cc1)[C@@H]2CO	36	47	-7	/	/	/	/
COc1ccc(S(=O)(=O)N(C)C[C@H]2OCCCC[C@H](C)Oc3ccc(NC(=O)C4CCCCC4)cc3C(=O)N([C@H](C)CO)C[C@H]2C)cc1	-62	41	-1	/	/	/	/
C=CC[C@]1(C(=O)N2CCOCC2)COC(c2ccc(OCCCO)cc2)=N1	/	/	10	/	/	/	/
COc1ccc(S(=O)(=O)N(C)C[C@H]2Oc3cc(-c4ccccc4OC)ccc3S(=O)(=O)N([C@H](C)CO)C[C@@H]2C)cc1	-74	123*	12	100*	46	47*	57*
CCc1csc(N2[C@H](C#N)[C@H](c3ccc(C4=CCCC4)cc3)[C@@H]2CO)n1	-36	102*	1	107*	112*	12	36*
SMILES	Pf Dd2 growth	T cruzi growth-1	C diff HTS	T cruzi growth-2	T cruzi growth-3	NIH3T3 tox	NIH3T3 tox 2
C[C@H](CO)N1C[C@H](C)[C@@H](CN(C)C(=O)Nc2ccc(C(F)(F)F)cc2)OCCCC[C@H](C)Oc2ccc(NC(=O)NC3CCCCC3)cc2C1=O	-79	113*	1	105*	105*	6	11
C[C@@H]1CN([C@@H](C)CO)C(=O)Cc2cc(NC(=O)C3CCCCC3)ccc2O[C@H]1CN(C)C(=O)Nc1ccc(C(F)(F)F)cc1	-38	49	-3	/	/	/	/
CN(C)C(=O)c1cccc(-c2ccc([C@H]3[C@@H](CO)N4CCCCN(Cc5cccnc5)C[C@@H]34)cc2)c1	-25	101*	3	?	88	-10	-15
CCCC#Cc1ccc2c(c1)O[C@H](CN(C)Cc1cncnc1)[C@H](C)CN([C@@H](C)CO)S2(=O)=O	-2	40	2	/	/	/	/
CC(C)NC(=O)Nc1ccc2c(c1)C(=O)N([C@@H](C)CO)C[C@H](C)[C@H](CN(C)Cc1ccc(C(=O)O)cc1)OCCCC[C@@H](C)O2	3	22	9	/	/	/	/
Cc1noc(C)c1NC(=O)Nc1cccc2c1O[C@H](CN(C)S(=O)(=O)c1ccccc1)[C@@H](C)CN([C@@H](C)CO)C2=O	16	-1	/	/	/	/	/
C[C@H](CO)N1C[C@H](C)[C@H](CN(C)C(=O)Nc2cccc(C(F)(F)F)c2)OCc2ccccc2-c2ccccc2C1=O	-32	74	2	/	/	/	/
C[C@@H]1CN([C@H](C)CO)S(=O)(=O)c2ccc(C#Cc3ccccn3)cc2O[C@H]1CN(C)C	28	/	5	/	/	/	/
O=C(Nc1ccc2c(c1)OCO2)N[C@H]1CC[C@H](CC(=O)N2CCN(c3ccccc3)CC2)O[C@H]1CO	18	19	-3	/	/	/	/
C[C@H](CO)N1C[C@H](C)[C@@H](CN(C)S(=O)(=O)c2cccc(F)c2)Oc2ncc(C#CC3CCCC3)cc2C1=O	-72	119*	1	104*	88	6	98*
O=C(CC1CC1)N1CC[C@H]2[C@H](CO)Nc3ccc(-c4cccc(F)c4)cc3[C@H]21	-12	31	-2	/	/	/	/
